Experimental data taken from PubChem BioAssay (EPA / NIEHS).
The source made the active and inactive calls. Rule for the calls: active = hit-call score of the fitted dose curve at least 0.9, where 1 is the maximum; inactive = score below 0.9.

Experiment: ATG_ISRE_CIS: Attagene CIS-FACTORIAL HepG2 Assay for human Interferon Regulatory Factor 1 (IRF1) binding to an Interferon-Stimulated Response Element (ISRE) (AID 2282948)
Conditions: HepG2 ISRE cis-reporter (Attagene), mRNA transcription readout; actives raise or lower the signal
Experimental: ATG_CIS is a cell-based, multiplexed-readout assay that uses HepG2, a human liver cell line, with measurements taken at 24 hours after chemical dosing in a 24-well plate.ATG_ISRE_CIS is one of 52 assay component(s) measured or calculated from the ATG_CIS assay. It is designed to make measurements of mRNA induction, a form of inducible reporter, as detected with fluorescence intensity signals by Reverse transcription polymerase chain reaction (RT-PCR) and Capillary electrophoresis technology.Data from the assay component ATG_ISRE_CIS was analyzed into 1 assay endpoint. This assay endpoint, ATG_ISRE_CIS, was analyzed with bidirectional fitting relative to DMSO as the negative control and baseline of activity. Using a type of inducible reporter, measures of mRNA for gain or loss-of-signal activity can be used to understand the reporter gene at the transcription factor-level as they relate to the gene IRF1. Furthermore, this assay endpoint can be referred to as a primary readout, because this assay has produced multiple assay endpoints where this one serves a reporter gene function. To generalize the intended target to other relatable targets, this assay endpoint is annotated to the dna binding intended target family, where the subfamily is interferon regulatory factors.
Human liver HepG2 cells are transiently transfected with multiple reporter transcription units (MRTUs) in 6-well plates using FuGene 6 reagent (Roche; 3 ml FuGene/1 mg DNA). The MRTU constructs are regulated by a cis-regulating element (promoter). […] A major difference between the CIS and TRANS system is that in CIS activities of endogenous TFs are measured, whereas the TRANS assay evaluates changes in activities of exogenous, chimeric NR-Gal4 proteins. […] At the end of 24 hour incubation, total RNA was isolated using TriZol reagent (Invitrogen). The isolated RNA is then reverse-transcribed using oligo(dT) primer and Mo-MLV reverse transcriptase (Invitrogen) with DNAse I (Ambion) treatment for 30 min. The one-tenth of the produced cDNA was amplified by PCR using Taq DNA polymerase (Invitrogen) and two reporter sequence-specific primers. The PCR products were fluorescently labeled by primer extension with 6-arboxyfluorescein (6-FAM) 5'-labeled reporter sequence-specific primer (2 min at 95 C, 20 s at 68 C and 10 min at 72 C) and these products were digested with 5U of HpaI (New England Biolabs) for 2h at 37 C. The fragments were purified using Qiaquick PCR columns (Qiagen), analyzed on an ABI 3130xL genetic analyzer (Applied Biosystems) with peak positions identified by using a set of X-rhodamine (ROX)-labeled MapMarker1000 molecular weight standards (BioVentures). The raw capillary electrophoresis data was processed using Attagraph software (Attagene).

| Compound | AC50 | outcome |
| --- | --- | --- |
| NC(=O)c1ccccc1Cl | 100 µM (active) |  |
| O=C1C(c2[nH]c3ccc(S(=O)(=O)O)cc3c2O)=Nc2ccc(S(=O)(=O)O)cc21 |  | inactive |
| COc1ccc(O)cc1 |  | inactive |
| Nc1cc([N+](=O)[O-])ccc1Cl |  | inactive |
| CCCCCCCCCOC(C)=O |  | inactive |
| CC(C)[C@@H]1CC[C@@H](C)CC1=O |  | inactive |
| CC(=O)C(C)=O |  | inactive |
| CCCCCCCCCCCCCOS(=O)(=O)O |  | inactive |
| CC(=O)Nc1ccc(C)cc1C |  | inactive |
| CCCCCCCCCCCCOCCO | 20.4 µM (active) |  |
| CCC(O)CO (stereo not given) |  | inactive |
| C=CCOc1nc(OCC=C)nc(OCC=C)n1 |  | inactive |
| OCCOCCOCCOCCO |  | inactive |
| COc1cccc(OC)c1 |  | inactive |
| CC1(C)[C@@H]2CC[C@@]1(C)[C@H](O)C2 |  | inactive |
| O=C=NC1CCC(CC2CCC(N=C=O)CC2)CC1 (stereo not given) |  | inactive |
| O=c1oc(=O)c2cc3c(=O)oc(=O)c3cc12 |  | inactive |
| Fc1c(F)c(F)c(Br)c(F)c1F |  | inactive |
| CC(C)=CCO |  | inactive |
| CCCCCCCCCCCCCCCCCC(=O)OCC(CC)CCCC (stereo not given) |  | inactive |

| Compound | AC50 | outcome |
| --- | --- | --- |
| CCO[Si](CCCS)(OCC)OCC |  | inactive |
| Cc1ccc(O)c(C(C)(C)C)c1 |  | inactive |
| Cc1ccc2ccccc2n1 |  | inactive |
| COc1cc2ncnc(Nc3cccc(Cl)c3)c2cc1OC | 5.56 µM (active) |  |
| CCCCCCC#CC(=O)OC |  | inactive |
| Cc1ccc(C=O)cc1 |  | inactive |
| CCCC1CCC(=O)O1 (stereo not given) |  | inactive |
| CC(C)(N)CO |  | inactive |
| CNCCCC12CCC(c3ccccc31)c1ccccc12 | 17.9 µM (active) |  |
| CC1CC(OC(=O)c2ccccc2O)CC(C)(C)C1 (stereo not given) |  | inactive |
| CC(C)(C)c1cc(CCC(=O)NN)cc(C(C)(C)C)c1O |  | inactive |
| Cc1c(N(C)C)c(=O)n(-c2ccccc2)n1C |  | inactive |
| O=C1NC(=O)c2ccccc21 |  | inactive |
| CCCCN |  | inactive |
| Cc1ccc2n[nH]nc2c1 |  | inactive |
| COc1ccc(Nc2ccccc2)c(C)c1 |  | inactive |
| O=C1CCCCCCCCCCCCCCO1 |  | inactive |
| CCCCCCOC(=O)CC |  | inactive |
| N#Cc1ccc(CC(=NNC(=O)Nc2ccc(OC(F)(F)F)cc2)c2cccc(C(F)(F)F)c2)cc1 |  | inactive |
| COc1nc(C)nc(N)n1 |  | inactive |
